# Reference: PubChem BioAssay AID651568 (National Center for Advancing Translational Sciences (NCATS), 2012)
# In all, about 1,200 compounds went through this assay and about 55 (5%) were called active. Another 15% or so got no clear call; they are omitted. Calls follow the shape of the dose curve; as a rule, active = well fitted inhibition curve with a large enough effect; inconclusive = small, poorly fitted or top-dose-only effect; inactive = no such curve, though single readings can be large or run the other way. Only a selection was taken, and actives are over-represented in it overall.
# Test: qHTS Assay to Find Inhibitors of Chronic Active B-Cell Receptor Signaling: Hit Validation in Renilla Reporter Assay; also: nearly all actives have a fitted effect of over 70% in size
# Settings: TMD8 IkB-Renilla luciferase reporter, NF-kB signaling; series mostly up to 57.5 µM; activity change, negative = inhibition: at the top concentration
# Excerpt: Diffuse large B-cell lymphoma (DLBCL) is the most common category of non-Hodgkin lymphoma, with ~20,000 new cases per year in the United States. DLBCL should be regarded as a collection of different neoplasms. Microarray gene expression analysis has defined two principal types of DLBCL, named for their similarity to normal B cell stages or activation states: a germinal center B-cell (GCB) type, and an activated B-cell (ABC) type. In ABC-DLBCL, a constitutive high-level activity of the NF-kappaB family of transcription factors has been observed (1) and NF-kappaB target genes are more highly expressed in ABC primary tumors than in GCB tumors. Functional studies have shown a constitutive high-level activity of the IkappaB (inhibitor of kappa-B) kinase (IKK) complex. […] Further analysis of DLBCL primary tumors for NF-kappaB target gene expression imply that although CARD11 is required for constitutive IKK activity in all ABC-DLBCL lines, mutations in CARD11 may be the root cause of IKK activation only in lines or tumors with such mutations. In other words, CARD11 mutations may explain NF-kappaB activation in only 10% of ABC-DLBCL cases. […] This process has been termed 'chronic active BCR signaling' (CABS). The goal of this screen is to find small-molecule inhibitors of the CABS pathway found in ABC-DLBCL lines using a cell-based assay that measures IkappaBalpa stability, which has already been extensively validated in the OCI-Ly3 line (PubChem AID:445; REF: 4). […] Hits from the primary screen were tested in this orthogonal secondary assay. NIH Molecular Libraries Probe Production Network [MLPCN] NIH Chemical Genomics Center [NCGC] MLPCN Grant: R03 DA031086 PI Name: Dr. R. Eric Davis
# The IkB-Photinus/Renilla reporter assay differs from the primary assay in that the reporters are constitutively expressed, and based on luciferases that are different from the click beetle luciferases and each other. These differences should help to eliminate artifactual sources of activity specific to the primary assay. This assay uses the Dual-Glo substrate from Promega; extensively validated in a 96-well format, it could be converted to a smaller-well format. All lines needed for the IkB-Photinus/Renilla assay have already been prepared and extensively validated
# % is scaled to controls: 0 for no effect and ±100 for the full control effect; potency is read from the fitted curve at half-maximal effect.
Compound,Potency,"activity change, negative = inhibition"
COc1ccc(C(=O)Oc2cccc3cccnc23)cc1S(=O)(=O)N1CCOCC1,,-25.8% (inactive)
CCCCOCCCn1c(N)c(C(=O)OCCOC)c2nc3ccccc3nc21,,-1.2% (inactive)
C#CCOc1cc(C2C3=C(COC3=O)Nc3cc4c(cc32)OCO4)ccc1OC (stereo unspecified),,-16.5% (inactive)
CC[C@]12CC[C@H](O)CC1=CCC1C2CC[C@]2(C)C(=O)CCC12 (stereo partly specified),,-2.46% (inactive)
CC(C)CCCn1c(O)c(/C=C2/C=CC=N2)c(=O)[nH]c1=O,,-20.5% (inactive)
Cc1cc(C)c(C(=O)CN2CCOCC2)c(C)c1,,-9.8% (inactive)
CN1C(=O)CN=C(c2ccc(Cl)cc2)c2cc(Cl)ccc21,,3.92% (inactive)
CCNC(=O)[C@H]1O[C@@H](n2cnc3c(N)ncnc32)[C@H](O)[C@@H]1O,,-8.48% (inactive)
C/C(=N\N1CCCCC1)c1c(O)[nH]c(=O)[nH]c1=O,,-0.419% (inactive)
O=c1c2ccccc2[se]n1-c1ccccc1,15.1 µM (active),
COc1cc2c3cc1Oc1cc(ccc1O)C[C@@H]1c4c(cc(OC)c(O)c4Oc4ccc(cc4)C[C@H]3N(C)CC2)CCN1C,23.9 µM (active),
COc1ccc(-c2nn(CCC#N)cc2C(=O)Nc2ccc(C(C)=O)cc2)cc1[N+](=O)[O-],,2.38% (inactive)
C=CC[C@@H](CC/C=C/C=C/CC/C=C\[C@@H]1CSC([C@@H]2C[C@@H]2C)=N1)OC,30.1 µM (active),
COc1ccc(Cc2nccc3cc(OC)c(OC)cc23)cc1OC,,-12.3% (inactive)
COc1cc(C2c3cc4c(cc3CC3COC(=O)C32)OCO4)cc(OC)c1OC (stereo unspecified),,-14.9% (inactive)
COc1ccc(C=C2C(=O)N(C)C(=O)N(C)C2=O)cc1COc1ccc(NC(C)=O)cc1,,-13.9% (inactive)
CCCC[C@@H](C)C[C@@H](C)C(=O)N(C)[C@@H](CC(C)C)C(=O)N[C@H](C(=O)N(C)[C@H](C(=O)N1C[C@@H](O)C[C@H]1C(=O)N1C(=O)C=C[C@@H]1C)C(C)C)C(C)OC(C)=O (stereo partly specified),26.9 µM (active),
COc1cc2c(c(OC)c1OC)-c1ccc(O)c(=O)cc1C(NC(C)=O)CC2 (stereo unspecified),,-5.2% (inactive)
COc1cc2c(c(OC)c1OC)-c1ccc(O)cc1[C@@H](NC(C)=O)CC2,,-2.7% (inactive)
CCc1ccccc1N1C(=O)/C(=C/c2ccc(N3CCN(C)CC3)o2)C(=O)NC1=S,,-9.48% (inactive)
O=C1C(=O)c2cccc3cccc1c23,26.9 µM (active),
